# Whole data set: some 18,000 sequences, median “TetR repression strength (sort-seq, GFP reporter)” near 0.23, cut for the highest 2% near 0.68. The list comes from a sample in which the highest values are over-represented; it also holds similar and randomly drawn sequences.
# Biological target: TetR (class B, Tn10) (UniProt P04483)
# Test: TetR repression strength (sort-seq, GFP reporter) (relative to tetO2 = 1); higher = stronger repression
# Conditions: E. coli
# Method in brief: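 Escherichia coli SIG10-MAX cells carried a low-copy plasmid library in which eight operator positions were randomized between a constitutive promoter and sfGFP, and TetR was expressed constitutively. After 5 h of growth at 37 °C in LB with 50 µg/mL chloramphenicol, 10^6 cells were FACS-sorted into 13 fluorescence bins, and each bin was Illumina-sequenced. Repression strength was the top bin index plus one minus the read-weighted mean bin, divided by the value for the unaltered operator. Across three independent transformations, only library members with ≥30 reads in every replicate and a CV ≤0.5 were averaged.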
# Chain of TetR (class B, Tn10) (P04483 whole entry): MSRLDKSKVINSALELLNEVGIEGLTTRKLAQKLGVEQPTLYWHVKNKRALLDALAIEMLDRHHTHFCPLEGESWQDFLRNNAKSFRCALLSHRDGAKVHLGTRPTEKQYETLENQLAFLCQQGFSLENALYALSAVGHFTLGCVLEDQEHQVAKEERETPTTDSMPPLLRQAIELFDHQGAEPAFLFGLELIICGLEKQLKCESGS
row,Sequence,TetR repression strength
1,TCCCTGGTAGTCGAAGAGA,0.187
2,TCCCCAGCAGTGAGGGAGA,0.0743
3,TCCCAGTGAGTCGCAGAGA,0.0941
4,TCCCTTTTAGTGTGGGAGA,0.317
5,TCCCGTTCAGTTTGTGAGA,0.145
6,TCCCACTCAGTGAGGGAGA,0.255
7,TCCCATTGAGTTCGGGAGA,0.851
8,TCCCAGGTAGTCGGCGAGA,0.113
9,TCCCATTCAGTGATCGAGA,0.731
10,TCCCTTTCAGTTTCGGAGA,0.422
11,TCCCGTCAAGTTCATGAGA,0.15
12,TCCCAGTTAGTTCGGGAGA,0.0688
13,TCCCTGGCAGTGATAGAGA,0.489
14,TCCCAGACAGTGCTCGAGA,0.855
15,TCCCCGAAAGTGACCGAGA,1.21
16,TCCCGAAGAGTGTTGGAGA,0.268
17,TCCCGTAGAGTCTCAGAGA,0.257
18,TCCCTGCTAGTGGCAGAGA,0.119
19,TCCCTAGCAGTGAGAGAGA,0.376
20,TCCCGGGGAGTGTCCGAGA,0.125
21,TCCCTTTCAGTTACAGAGA,0.363
22,TCCCTTAAAGTCTACGAGA,0.771
23,TCCCTGGTAGTTAGAGAGA,0.821
24,TCCCCAAAAGTCATGGAGA,0
25,TCCCTAGGAGTGCTGGAGA,0.382

row,Sequence,TetR repression strength
1,TCCCGGGTAGTTCGAGAGA,0.289
2,TCCCTTAGAGTCCTGGAGA,0.0777
3,TCCCCCACAGTAAGAGAGA,0.158
4,TCCCTTATAGTCGCGGAGA,0.142
5,TCCCTTTGAGTGATTGAGA,0.263
6,TCCCACTCAGTTATAGAGA,0.661
7,TCCCGAGAAGTCGCGGAGA,0.0355
8,TCCCTGGGAGTTATAGAGA,0.354
9,TCCCTTTGAGTGCATGAGA,0.403
10,TCCCCTTGAGTGTAAGAGA,0.558
11,TCCCAGGGAGTCAGTGAGA,0.319
12,TCCCCGGAAGTAGGCGAGA,0.186
13,TCCCAGACAGTGATAGAGA,0.384
14,TCCCGGACAGTAACGGAGA,0.312
15,TCCCGTCTAGTCTTTGAGA,0.366
16,TCCCCAAAAGTGGGGGAGA,0.196
17,TCCCTGGTAGTACGAGAGA,0.219
18,TCCCGACGAGTCGACGAGA,0.178
19,TCCCGTTGAGTGTTTGAGA,0.13
20,TCCCTTCCAGTGATAGAGA,0.668
21,TCCCGTCGAGTAAAGGAGA,0.22
22,TCCCGTGTAGTGTTAGAGA,0.24
23,TCCCGGCCAGTTAGAGAGA,0.129
24,TCCCGGGGAGTCCTCGAGA,0.242
25,TCCCTCTCAGTTGTTGAGA,0.357

row,Sequence,TetR repression strength
1,TCCCGGTCAGTGACCGAGA,0.715
2,TCCCCGTGAGTCAGGGAGA,0.152
3,TCCCGTCAAGTGGATGAGA,0.109
4,TCCCTATCAGTACCTGAGA,0.867
5,TCCCAAGGAGTGGGTGAGA,0.185
6,TCCCTAACAGTGACAGAGA,0.559
7,TCCCGGCGAGTAGACGAGA,1.03
8,TCCCTGGGAGTGACAGAGA,0.299
9,TCCCAGCTAGTTTCTGAGA,0.207
10,TCCCGTTAAGTCTTGGAGA,0.302
11,TCCCCGTCAGTAGGCGAGA,0.243
12,TCCCGCCGAGTCCCGGAGA,0.317
13,TCCCGGGTAGTCGAGGAGA,0.313
14,TCCCGTGAAGTACGCGAGA,0.217
15,TCCCACTAAGTTATAGAGA,0.672
16,TCCCTTTCAGTTTGGGAGA,0.925
17,TCCCCGCCAGTTGGCGAGA,0.16
18,TCCCACATAGTTTAAGAGA,0.187
19,TCCCAGTGAGTTGGAGAGA,0.303
20,TCCCTGCTAGTGAAGGAGA,0.649
21,TCCCTCTCAGTGATAGAGA,0.866
22,TCCCTTTAAGTAATAGAGA,0.44
23,TCCCGATCAGTGACAGAGA,0.742
24,TCCCTCTTAGTAAAAGAGA,0.342
25,TCCCGAGCAGTTATAGAGA,0.686

row,Sequence,TetR repression strength
1,TCCCTTATAGTATCAGAGA,0.186
2,TCCCATCTAGTGGGGGAGA,0.318
3,TCCCGTCCAGTGTGTGAGA,0.22
4,TCCCCAAGAGTAAATGAGA,0.368
5,TCCCAACAAGTGGATGAGA,0.243
6,TCCCTTTCAGTCCCAGAGA,0.0305
7,TCCCGCCGAGTTAAGGAGA,0.19
8,TCCCATACAGTTGGAGAGA,0.37
9,TCCCCTGTAGTGTTTGAGA,0.396
10,TCCCCGGCAGTCTGGGAGA,0.271
11,TCCCGCGAAGTTGGTGAGA,0.202
12,TCCCCCTGAGTAGTAGAGA,0.207
13,TCCCGAACAGTGGGAGAGA,0.231
14,TCCCTAAAAGTGTAGGAGA,0.131
15,TCCCACCGAGTGATCGAGA,0.405
16,TCCCCAGTAGTCTGAGAGA,0.0196
17,TCCCTTTGAGTAAATGAGA,0.33
18,TCCCTCTAAGTTAGTGAGA,0.241
19,TCCCTTTAAGTTCACGAGA,0.199
20,TCCCTATCAGTGCTAGAGA,0.841
21,TCCCGTCCAGTGCTGGAGA,0.212
22,TCCCTTTCAGTCGAGGAGA,0.369
23,TCCCTCGAAGTAGGGGAGA,0.154
24,TCCCGCGGAGTGGCGGAGA,0.119
25,TCCCCCTTAGTTGTCGAGA,0.307

row,Sequence,TetR repression strength
1,TCCCTTCCAGTTACCGAGA,0.351
2,TCCCGTAAAGTTCATGAGA,1.21
3,TCCCGTCGAGTTAAGGAGA,0.815
4,TCCCGTATAGTCTGGGAGA,0.198
5,TCCCGAGTAGTCCTCGAGA,0.207
6,TCCCTTGCAGTGATAGAGA,0.657
7,TCCCGAACAGTGGGGGAGA,0.367
8,TCCCGCATAGTACCTGAGA,0.562
9,TCCCTATCAGTTCTTGAGA,0.539
10,TCCCCGTTAGTGTCGGAGA,0.137
11,TCCCAAATAGTGCTTGAGA,0
12,TCCCACTCAGTGAGAGAGA,0.514
13,TCCCGACCAGTGCAGGAGA,0.805
14,TCCCCGGGAGTTAATGAGA,0.517
15,TCCCTGTTAGTGTGTGAGA,0.138
16,TCCCTCCGAGTAGGCGAGA,0.745
17,TCCCGTTAAGTTGCTGAGA,0.517
18,TCCCGTCAAGTGCATGAGA,0.315
19,TCCCGCTGAGTTACGGAGA,0.652
20,TCCCGGGTAGTCGGTGAGA,0.237
21,TCCCTCGGAGTGGGTGAGA,0.988
22,TCCCGCTTAGTGTCAGAGA,0.634
23,TCCCAGTCAGTGACAGAGA,0.416
24,TCCCGTGGAGTAGCAGAGA,0.169
25,TCCCGTGCAGTAACAGAGA,0

row,Sequence,TetR repression strength
1,TCCCTCGTAGTGGGTGAGA,0.815
2,TCCCCTTGAGTTTGTGAGA,0.323
3,TCCCTAGCAGTGTTTGAGA,0.369
4,TCCCAGCAAGTATGGGAGA,0.71
5,TCCCATTTAGTCGGAGAGA,0.231
6,TCCCTATAAGTCATCGAGA,0.687
7,TCCCTGAAAGTATACGAGA,0.205
8,TCCCGGTAAGTGAAGGAGA,0.14
9,TCCCAAAGAGTGGGGGAGA,0.217
10,TCCCATATAGTTTAGGAGA,0.0773
11,TCCCGATAAGTGATAGAGA,0.733
12,TCCCTATCAGTAACTGAGA,0.474
13,TCCCCATCAGTCCTCGAGA,0.327
14,TCCCACCAAGTGGGTGAGA,0.139
15,TCCCATTAAGTGAACGAGA,0.253
16,TCCCTTTCAGTCATCGAGA,0.53
17,TCCCTTTGAGTAAGTGAGA,1.15
18,TCCCCGGAAGTTGCGGAGA,0.0399
19,TCCCGGGGAGTCTGGGAGA,0.179
20,TCCCTCTCAGTGACAGAGA,0.607
21,TCCCGAGTAGTTAACGAGA,0.857
22,TCCCTGATAGTTGGCGAGA,0.317
23,TCCCGATGAGTTAGGGAGA,0.296
24,TCCCTTGGAGTCATGGAGA,0.307
25,TCCCTAGCAGTTGTAGAGA,0.509

row,Sequence,TetR repression strength
1,TCCCGAAGAGTGCTCGAGA,0.813
2,TCCCGTTGAGTAGGGGAGA,0.0793
3,TCCCGGAAAGTTGTGGAGA,0.275
4,TCCCGTTAAGTGCGAGAGA,0.109
5,TCCCTAACAGTGTTCGAGA,0.305
6,TCCCTGGCAGTCGGGGAGA,0.473
7,TCCCTACTAGTTACAGAGA,0.0592
8,TCCCGAGAAGTGATAGAGA,0.425
9,TCCCGCTCAGTTGGGGAGA,0.186
10,TCCCATGGAGTTCGAGAGA,0.0732
11,TCCCTCGTAGTCTGAGAGA,1.03
12,TCCCTAGCAGTGGTGGAGA,0.27
13,TCCCTTCTAGTCCTCGAGA,0.421
14,TCCCGCCAAGTCCCGGAGA,1.1
15,TCCCGATCAGTGAACGAGA,0.628
16,TCCCTATCAGTGCCAGAGA,0.743
17,TCCCAAAAAGTGGTGGAGA,0.203
18,TCCCTGTGAGTTCGGGAGA,0.369
19,TCCCTATCAGTGCGAGAGA,0.452
20,TCCCAATCAGTGAAAGAGA,0.686
21,TCCCCGTTAGTTTTGGAGA,0.104
22,TCCCTGTCAGTGATCGAGA,0.734
23,TCCCATGGAGTTTGGGAGA,0.201
24,TCCCTGTTAGTGGTCGAGA,0.187
25,TCCCACCTAGTCTGCGAGA,0.302

row,Sequence,TetR repression strength
1,TCCCGCAGAGTGTCTGAGA,0.216
2,TCCCGTGAAGTGAGCGAGA,0.888
3,TCCCTATCAGTTATAGAGA,0.809
4,TCCCTGGGAGTAAGGGAGA,0.28
5,TCCCTTGGAGTCGGGGAGA,0.319
6,TCCCGGTCAGTGACAGAGA,0.666
7,TCCCTTGGAGTGGTAGAGA,0.172
8,TCCCTGTCAGTTATAGAGA,0.649
9,TCCCTGATAGTTTTCGAGA,0.301
10,TCCCATCTAGTGCGTGAGA,0.708
11,TCCCGATGAGTGTGGGAGA,0.221
12,TCCCATAGAGTACTGGAGA,0.169
13,TCCCGTACAGTGTTAGAGA,0.284
14,TCCCCACGAGTGGATGAGA,0.382
15,TCCCGCAGAGTGTAAGAGA,0.753
16,TCCCCTATAGTGGTAGAGA,0.84
17,TCCCGCTGAGTCCGGGAGA,0.401
18,TCCCGGGGAGTGTTAGAGA,0.247
19,TCCCATGGAGTTCGGGAGA,0.228
20,TCCCTGTAAGTTATAGAGA,0.375
21,TCCCGGATAGTGTCGGAGA,0.141
22,TCCCGGAAAGTCTAGGAGA,0.216
23,TCCCACTGAGTGAGAGAGA,0.473
24,TCCCTATCAGTGGCGGAGA,0.715
25,TCCCTGTCAGTGCCAGAGA,0.324

row,Sequence,TetR repression strength
1,TCCCTAGTAGTGCAAGAGA,0.538
2,TCCCTATCAGTCGCGGAGA,0.456
3,TCCCGTCGAGTCGTTGAGA,0.134
4,TCCCTGTGAGTGCCGGAGA,0.164
5,TCCCCTCGAGTGTTTGAGA,0.92
6,TCCCAATCAGTGATAGAGA,0.785
7,TCCCTGTCAGTGACAGAGA,0.636
8,TCCCGTGCAGTGACCGAGA,0.709
9,TCCCTATCAGTTATCGAGA,0.859
10,TCCCCGGGAGTTATGGAGA,0.274
11,TCCCCAATAGTAGATGAGA,0.672
12,TCCCTGTGAGTTGGGGAGA,0.189
13,TCCCGCTCAGTGTTAGAGA,0.433
14,TCCCGTCGAGTAAGTGAGA,0.219
15,TCCCTGGGAGTGTGTGAGA,0.182
16,TCCCCACTAGTAAAAGAGA,0.303
17,TCCCAACGAGTCAACGAGA,0.366
18,TCCCTATCAGTGAGTGAGA,0.79
19,TCCCGCTAAGTTCCTGAGA,0.792
20,TCCCGTGCAGTGATTGAGA,0.165
21,TCCCGCTCAGTACGCGAGA,0.104
22,TCCCCGCGAGTAGGAGAGA,0.405
23,TCCCACGCAGTAGGGGAGA,0.689
